Experiments:
[1] = tested on: Epidermal growth factor receptor (Homo sapiens), P00533 [T790M]; settings: at 1 µM
[2] = tested on: Epidermal growth factor receptor (Homo sapiens), P00533 [L858R,T790M]; settings: at 0.1 µM
[3] = tested on: Epidermal growth factor receptor (Homo sapiens), P00533 [L858R,T790M]; settings: at 1 µM
[4] = target: Ephrin type-A receptor 2 (Homo sapiens) (UniProt P29317); settings: at 0.1 µM
[5] = target: Ephrin type-A receptor 2 (Homo sapiens) (UniProt P29317); settings: at 1 µM
[6] = target: T1, Ephrin type-A receptor 3 (Homo sapiens) (UniProt P29320); settings: at 0.1 µM
T1 sequence (whole entry): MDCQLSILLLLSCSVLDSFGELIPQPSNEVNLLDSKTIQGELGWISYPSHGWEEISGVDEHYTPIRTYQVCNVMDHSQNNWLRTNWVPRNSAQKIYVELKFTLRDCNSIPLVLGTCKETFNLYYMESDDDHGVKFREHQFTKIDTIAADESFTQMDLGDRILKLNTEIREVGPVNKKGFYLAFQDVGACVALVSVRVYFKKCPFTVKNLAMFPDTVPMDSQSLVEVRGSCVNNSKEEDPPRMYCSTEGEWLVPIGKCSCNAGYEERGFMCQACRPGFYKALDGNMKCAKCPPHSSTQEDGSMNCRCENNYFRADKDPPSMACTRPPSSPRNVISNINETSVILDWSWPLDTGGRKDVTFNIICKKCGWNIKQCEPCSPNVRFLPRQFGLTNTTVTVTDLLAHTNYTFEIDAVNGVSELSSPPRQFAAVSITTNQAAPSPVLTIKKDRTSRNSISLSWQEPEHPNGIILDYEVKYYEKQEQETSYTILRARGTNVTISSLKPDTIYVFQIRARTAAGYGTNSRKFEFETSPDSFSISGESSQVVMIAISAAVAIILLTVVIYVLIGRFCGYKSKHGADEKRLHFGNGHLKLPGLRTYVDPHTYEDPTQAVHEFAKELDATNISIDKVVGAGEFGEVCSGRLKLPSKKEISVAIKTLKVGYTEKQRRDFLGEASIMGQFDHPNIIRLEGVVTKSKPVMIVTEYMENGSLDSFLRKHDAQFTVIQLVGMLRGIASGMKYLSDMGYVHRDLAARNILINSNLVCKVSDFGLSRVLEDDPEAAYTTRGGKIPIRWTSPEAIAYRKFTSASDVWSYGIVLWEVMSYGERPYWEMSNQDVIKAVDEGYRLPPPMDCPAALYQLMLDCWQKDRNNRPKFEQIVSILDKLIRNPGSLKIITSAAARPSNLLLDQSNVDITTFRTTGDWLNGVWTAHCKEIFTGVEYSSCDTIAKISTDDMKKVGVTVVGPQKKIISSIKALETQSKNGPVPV

[7] = target: T1, Ephrin type-A receptor 3 (Homo sapiens); settings: at 1 µM
[8] = target: Ephrin type-A receptor 4 (Homo sapiens) (UniProt P54764); settings: at 0.1 µM
[9] = target: Ephrin type-A receptor 4 (Homo sapiens) (UniProt P54764); settings: at 1 µM
[10] = target: T2, Ephrin type-B receptor 2 (Homo sapiens) (UniProt P29323); settings: at 0.1 µM
T2 sequence (whole entry): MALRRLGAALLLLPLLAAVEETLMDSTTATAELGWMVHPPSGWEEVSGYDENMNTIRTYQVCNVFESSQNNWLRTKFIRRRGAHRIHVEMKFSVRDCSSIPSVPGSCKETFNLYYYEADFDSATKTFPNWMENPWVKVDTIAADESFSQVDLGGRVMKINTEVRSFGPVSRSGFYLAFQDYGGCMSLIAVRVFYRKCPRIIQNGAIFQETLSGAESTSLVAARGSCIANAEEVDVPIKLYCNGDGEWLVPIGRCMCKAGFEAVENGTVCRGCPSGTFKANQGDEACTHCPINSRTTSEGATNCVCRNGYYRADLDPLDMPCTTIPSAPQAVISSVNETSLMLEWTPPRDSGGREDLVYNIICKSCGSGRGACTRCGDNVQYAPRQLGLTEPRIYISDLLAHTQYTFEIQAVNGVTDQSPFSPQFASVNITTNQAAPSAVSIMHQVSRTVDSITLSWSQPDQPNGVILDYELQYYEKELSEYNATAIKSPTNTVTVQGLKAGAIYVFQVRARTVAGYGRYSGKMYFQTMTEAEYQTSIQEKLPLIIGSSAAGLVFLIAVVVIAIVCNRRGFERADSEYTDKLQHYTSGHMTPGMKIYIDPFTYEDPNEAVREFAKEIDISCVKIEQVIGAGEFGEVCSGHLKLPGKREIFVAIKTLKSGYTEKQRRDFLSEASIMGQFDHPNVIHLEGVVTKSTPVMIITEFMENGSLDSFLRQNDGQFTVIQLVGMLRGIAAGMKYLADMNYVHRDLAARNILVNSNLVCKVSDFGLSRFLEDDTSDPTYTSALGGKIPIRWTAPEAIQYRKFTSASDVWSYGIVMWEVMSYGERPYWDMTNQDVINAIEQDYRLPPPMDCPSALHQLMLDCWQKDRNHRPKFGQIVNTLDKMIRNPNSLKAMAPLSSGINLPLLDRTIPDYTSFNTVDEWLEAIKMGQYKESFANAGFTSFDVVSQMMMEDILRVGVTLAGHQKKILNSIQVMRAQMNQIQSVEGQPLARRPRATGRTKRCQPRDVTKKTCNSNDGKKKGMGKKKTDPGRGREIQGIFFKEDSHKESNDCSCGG

[11] = target: T2, Ephrin type-B receptor 2 (Homo sapiens); settings: at 1 µM
[12] = target: T3, Ephrin type-B receptor 3 (Homo sapiens) (UniProt P54753); settings: at 0.1 µM
T3 sequence (whole entry): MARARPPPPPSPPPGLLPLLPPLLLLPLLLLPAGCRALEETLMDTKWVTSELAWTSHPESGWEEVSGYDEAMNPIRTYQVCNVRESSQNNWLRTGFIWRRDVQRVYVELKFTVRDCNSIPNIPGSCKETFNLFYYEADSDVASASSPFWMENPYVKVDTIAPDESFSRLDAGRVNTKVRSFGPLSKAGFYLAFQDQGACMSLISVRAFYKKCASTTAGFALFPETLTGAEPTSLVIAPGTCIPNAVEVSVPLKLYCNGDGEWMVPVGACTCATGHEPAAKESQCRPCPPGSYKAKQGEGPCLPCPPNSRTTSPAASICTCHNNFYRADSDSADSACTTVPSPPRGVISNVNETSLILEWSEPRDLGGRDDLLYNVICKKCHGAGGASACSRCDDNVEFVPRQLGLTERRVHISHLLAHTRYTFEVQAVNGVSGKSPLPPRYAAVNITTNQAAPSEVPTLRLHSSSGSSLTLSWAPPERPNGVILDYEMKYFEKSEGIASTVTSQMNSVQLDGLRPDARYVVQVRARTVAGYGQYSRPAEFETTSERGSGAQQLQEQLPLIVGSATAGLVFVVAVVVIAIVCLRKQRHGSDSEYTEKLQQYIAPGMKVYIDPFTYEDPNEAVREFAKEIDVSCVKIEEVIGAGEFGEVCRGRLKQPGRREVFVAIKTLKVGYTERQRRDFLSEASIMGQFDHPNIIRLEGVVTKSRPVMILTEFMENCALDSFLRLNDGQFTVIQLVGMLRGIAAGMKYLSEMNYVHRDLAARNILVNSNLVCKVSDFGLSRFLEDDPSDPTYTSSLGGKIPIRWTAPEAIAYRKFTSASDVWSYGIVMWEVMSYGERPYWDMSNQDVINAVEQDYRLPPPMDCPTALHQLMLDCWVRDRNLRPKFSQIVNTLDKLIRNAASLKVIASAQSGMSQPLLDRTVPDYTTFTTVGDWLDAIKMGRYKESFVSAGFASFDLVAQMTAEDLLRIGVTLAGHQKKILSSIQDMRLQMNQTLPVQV

[13] = target: T3, Ephrin type-B receptor 3 (Homo sapiens); settings: at 1 µM
[14] = target: T4, Ephrin type-B receptor 4 (Homo sapiens) (UniProt P54760); settings: at 0.1 µM
T4 sequence (whole entry): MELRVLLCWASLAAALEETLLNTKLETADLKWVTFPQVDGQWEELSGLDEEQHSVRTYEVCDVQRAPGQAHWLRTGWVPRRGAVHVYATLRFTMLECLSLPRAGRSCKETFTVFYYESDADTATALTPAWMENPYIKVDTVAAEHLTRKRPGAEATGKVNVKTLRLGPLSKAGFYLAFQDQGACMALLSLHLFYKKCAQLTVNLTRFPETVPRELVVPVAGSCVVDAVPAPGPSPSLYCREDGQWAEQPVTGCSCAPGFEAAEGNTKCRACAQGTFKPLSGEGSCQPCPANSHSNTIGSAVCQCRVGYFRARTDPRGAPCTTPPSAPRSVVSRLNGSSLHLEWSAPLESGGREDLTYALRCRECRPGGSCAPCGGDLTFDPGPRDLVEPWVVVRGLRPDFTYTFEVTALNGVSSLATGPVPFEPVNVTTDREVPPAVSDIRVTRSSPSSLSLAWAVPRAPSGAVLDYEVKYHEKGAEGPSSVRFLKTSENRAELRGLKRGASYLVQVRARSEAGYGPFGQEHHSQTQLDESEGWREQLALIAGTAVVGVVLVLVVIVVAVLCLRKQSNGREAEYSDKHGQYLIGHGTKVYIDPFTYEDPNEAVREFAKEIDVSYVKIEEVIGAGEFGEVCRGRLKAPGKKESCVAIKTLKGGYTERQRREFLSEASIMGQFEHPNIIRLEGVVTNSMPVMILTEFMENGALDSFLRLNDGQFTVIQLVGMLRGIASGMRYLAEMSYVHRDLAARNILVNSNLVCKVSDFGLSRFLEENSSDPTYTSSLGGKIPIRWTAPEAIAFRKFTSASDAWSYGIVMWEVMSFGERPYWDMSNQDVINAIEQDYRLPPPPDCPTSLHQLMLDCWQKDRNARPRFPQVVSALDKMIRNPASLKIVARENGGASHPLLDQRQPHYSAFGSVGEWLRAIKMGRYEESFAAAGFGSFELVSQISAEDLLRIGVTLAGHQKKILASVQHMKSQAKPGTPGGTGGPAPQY

[15] = target: T4, Ephrin type-B receptor 4 (Homo sapiens); settings: at 1 µM
[16] = target: Receptor tyrosine-protein kinase erbB-2 (Homo sapiens) (UniProt P04626); settings: at 0.1 µM
Receptor tyrosine-protein kinase erbB-2 (Homo sapiens), sequence (P04626 whole entry): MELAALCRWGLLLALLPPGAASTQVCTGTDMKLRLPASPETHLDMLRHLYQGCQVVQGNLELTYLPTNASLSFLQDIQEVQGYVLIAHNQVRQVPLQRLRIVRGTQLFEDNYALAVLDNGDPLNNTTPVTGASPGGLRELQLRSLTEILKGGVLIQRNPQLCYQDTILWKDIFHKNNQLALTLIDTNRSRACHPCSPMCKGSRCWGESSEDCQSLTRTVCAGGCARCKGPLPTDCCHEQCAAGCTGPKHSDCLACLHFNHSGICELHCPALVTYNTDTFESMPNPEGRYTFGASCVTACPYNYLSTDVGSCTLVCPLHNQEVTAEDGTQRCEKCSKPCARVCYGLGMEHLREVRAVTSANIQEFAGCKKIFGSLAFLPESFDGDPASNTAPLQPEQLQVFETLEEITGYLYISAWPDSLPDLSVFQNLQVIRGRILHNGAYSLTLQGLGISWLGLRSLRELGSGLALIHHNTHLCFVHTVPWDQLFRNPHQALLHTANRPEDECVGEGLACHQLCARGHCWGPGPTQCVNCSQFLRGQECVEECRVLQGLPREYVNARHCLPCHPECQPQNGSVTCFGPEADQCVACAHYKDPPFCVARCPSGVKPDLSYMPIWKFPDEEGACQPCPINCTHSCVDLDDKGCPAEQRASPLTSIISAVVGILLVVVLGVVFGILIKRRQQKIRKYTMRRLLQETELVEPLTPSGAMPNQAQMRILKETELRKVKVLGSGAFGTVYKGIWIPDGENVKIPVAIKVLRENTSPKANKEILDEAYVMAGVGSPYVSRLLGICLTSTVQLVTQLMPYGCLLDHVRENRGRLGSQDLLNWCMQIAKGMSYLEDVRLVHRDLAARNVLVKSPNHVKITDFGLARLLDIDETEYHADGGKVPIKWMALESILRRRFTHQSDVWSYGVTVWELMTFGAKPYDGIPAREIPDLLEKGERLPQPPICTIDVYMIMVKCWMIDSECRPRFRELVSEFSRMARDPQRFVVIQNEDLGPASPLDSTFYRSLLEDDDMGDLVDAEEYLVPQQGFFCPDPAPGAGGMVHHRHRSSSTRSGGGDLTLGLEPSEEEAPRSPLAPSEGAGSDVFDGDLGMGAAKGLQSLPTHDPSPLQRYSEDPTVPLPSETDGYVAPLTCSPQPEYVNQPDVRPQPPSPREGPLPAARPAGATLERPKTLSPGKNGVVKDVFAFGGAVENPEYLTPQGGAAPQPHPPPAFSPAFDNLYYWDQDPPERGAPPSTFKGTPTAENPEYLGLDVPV

[17] = target: Receptor tyrosine-protein kinase erbB-2 (Homo sapiens) (UniProt P04626); settings: at 1 µM
[18] = target: Receptor tyrosine-protein kinase erbB-4 (Homo sapiens) (UniProt Q15303); settings: at 0.1 µM
Receptor tyrosine-protein kinase erbB-4 (Homo sapiens), sequence (Q15303 whole entry): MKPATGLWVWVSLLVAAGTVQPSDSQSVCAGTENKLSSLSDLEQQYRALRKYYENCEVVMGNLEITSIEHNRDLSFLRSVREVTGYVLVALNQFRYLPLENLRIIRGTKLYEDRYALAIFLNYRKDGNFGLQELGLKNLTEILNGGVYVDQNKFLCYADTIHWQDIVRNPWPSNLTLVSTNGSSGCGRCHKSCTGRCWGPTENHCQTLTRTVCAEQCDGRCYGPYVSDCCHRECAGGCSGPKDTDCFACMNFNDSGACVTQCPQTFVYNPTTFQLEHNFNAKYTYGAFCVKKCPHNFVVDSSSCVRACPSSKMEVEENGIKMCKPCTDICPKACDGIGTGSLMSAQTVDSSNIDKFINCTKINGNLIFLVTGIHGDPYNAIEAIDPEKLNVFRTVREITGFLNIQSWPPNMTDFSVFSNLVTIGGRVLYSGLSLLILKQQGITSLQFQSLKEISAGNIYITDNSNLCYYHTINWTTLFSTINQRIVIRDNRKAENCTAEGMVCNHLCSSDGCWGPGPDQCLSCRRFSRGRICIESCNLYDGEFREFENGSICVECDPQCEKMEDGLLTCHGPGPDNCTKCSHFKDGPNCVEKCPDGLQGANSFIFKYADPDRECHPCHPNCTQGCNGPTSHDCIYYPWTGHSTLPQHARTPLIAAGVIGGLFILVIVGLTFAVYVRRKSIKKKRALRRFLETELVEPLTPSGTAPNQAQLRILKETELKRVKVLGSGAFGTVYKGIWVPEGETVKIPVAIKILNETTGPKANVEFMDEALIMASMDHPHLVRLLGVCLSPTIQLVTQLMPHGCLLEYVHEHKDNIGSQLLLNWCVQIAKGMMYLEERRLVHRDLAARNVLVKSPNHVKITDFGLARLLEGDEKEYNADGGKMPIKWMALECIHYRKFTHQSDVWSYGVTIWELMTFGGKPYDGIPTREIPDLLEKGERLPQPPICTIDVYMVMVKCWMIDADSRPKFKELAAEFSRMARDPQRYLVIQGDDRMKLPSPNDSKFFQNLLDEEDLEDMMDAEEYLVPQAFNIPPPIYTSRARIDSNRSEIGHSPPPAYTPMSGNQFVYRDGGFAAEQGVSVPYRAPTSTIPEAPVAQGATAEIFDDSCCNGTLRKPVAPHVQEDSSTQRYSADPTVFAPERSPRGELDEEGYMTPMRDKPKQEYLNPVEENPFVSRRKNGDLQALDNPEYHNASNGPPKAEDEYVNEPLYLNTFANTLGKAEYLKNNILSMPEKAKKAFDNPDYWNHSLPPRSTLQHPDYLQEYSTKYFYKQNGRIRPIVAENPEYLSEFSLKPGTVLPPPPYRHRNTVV

[19] = target: Receptor tyrosine-protein kinase erbB-4 (Homo sapiens) (UniProt Q15303); settings: at 1 µM
[20] = target: Tyrosine-protein kinase Fer (Homo sapiens) (UniProt P16591); settings: at 0.1 µM;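 note: reported figures are averaged percent inhibition of FER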
Tyrosine-protein kinase Fer (Homo sapiens), sequence (P16591 whole entry, looked up): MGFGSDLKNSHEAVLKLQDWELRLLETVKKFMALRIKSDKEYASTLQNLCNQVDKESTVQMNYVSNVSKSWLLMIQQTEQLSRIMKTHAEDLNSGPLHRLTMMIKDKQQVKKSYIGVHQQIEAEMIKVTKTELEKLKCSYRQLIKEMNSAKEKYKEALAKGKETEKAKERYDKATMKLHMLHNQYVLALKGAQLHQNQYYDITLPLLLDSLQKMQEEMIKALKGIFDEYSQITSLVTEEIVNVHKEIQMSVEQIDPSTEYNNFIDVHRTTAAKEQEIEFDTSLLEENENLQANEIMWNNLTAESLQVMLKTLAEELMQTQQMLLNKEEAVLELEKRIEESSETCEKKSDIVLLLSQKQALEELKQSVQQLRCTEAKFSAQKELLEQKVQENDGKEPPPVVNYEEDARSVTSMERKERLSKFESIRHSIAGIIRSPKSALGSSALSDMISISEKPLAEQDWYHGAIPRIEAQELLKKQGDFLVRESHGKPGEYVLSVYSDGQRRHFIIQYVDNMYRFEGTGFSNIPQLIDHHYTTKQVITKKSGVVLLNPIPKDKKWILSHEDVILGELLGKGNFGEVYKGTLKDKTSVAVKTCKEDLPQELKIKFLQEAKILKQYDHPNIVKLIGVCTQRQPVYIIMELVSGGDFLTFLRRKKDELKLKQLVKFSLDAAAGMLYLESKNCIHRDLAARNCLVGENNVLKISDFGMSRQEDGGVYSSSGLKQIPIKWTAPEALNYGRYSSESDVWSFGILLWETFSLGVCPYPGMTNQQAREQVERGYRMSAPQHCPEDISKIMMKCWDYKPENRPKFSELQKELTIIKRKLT

Epidermal growth factor receptor (Homo sapiens), P00533 [T790M], sequence (P00533 whole entry T790M): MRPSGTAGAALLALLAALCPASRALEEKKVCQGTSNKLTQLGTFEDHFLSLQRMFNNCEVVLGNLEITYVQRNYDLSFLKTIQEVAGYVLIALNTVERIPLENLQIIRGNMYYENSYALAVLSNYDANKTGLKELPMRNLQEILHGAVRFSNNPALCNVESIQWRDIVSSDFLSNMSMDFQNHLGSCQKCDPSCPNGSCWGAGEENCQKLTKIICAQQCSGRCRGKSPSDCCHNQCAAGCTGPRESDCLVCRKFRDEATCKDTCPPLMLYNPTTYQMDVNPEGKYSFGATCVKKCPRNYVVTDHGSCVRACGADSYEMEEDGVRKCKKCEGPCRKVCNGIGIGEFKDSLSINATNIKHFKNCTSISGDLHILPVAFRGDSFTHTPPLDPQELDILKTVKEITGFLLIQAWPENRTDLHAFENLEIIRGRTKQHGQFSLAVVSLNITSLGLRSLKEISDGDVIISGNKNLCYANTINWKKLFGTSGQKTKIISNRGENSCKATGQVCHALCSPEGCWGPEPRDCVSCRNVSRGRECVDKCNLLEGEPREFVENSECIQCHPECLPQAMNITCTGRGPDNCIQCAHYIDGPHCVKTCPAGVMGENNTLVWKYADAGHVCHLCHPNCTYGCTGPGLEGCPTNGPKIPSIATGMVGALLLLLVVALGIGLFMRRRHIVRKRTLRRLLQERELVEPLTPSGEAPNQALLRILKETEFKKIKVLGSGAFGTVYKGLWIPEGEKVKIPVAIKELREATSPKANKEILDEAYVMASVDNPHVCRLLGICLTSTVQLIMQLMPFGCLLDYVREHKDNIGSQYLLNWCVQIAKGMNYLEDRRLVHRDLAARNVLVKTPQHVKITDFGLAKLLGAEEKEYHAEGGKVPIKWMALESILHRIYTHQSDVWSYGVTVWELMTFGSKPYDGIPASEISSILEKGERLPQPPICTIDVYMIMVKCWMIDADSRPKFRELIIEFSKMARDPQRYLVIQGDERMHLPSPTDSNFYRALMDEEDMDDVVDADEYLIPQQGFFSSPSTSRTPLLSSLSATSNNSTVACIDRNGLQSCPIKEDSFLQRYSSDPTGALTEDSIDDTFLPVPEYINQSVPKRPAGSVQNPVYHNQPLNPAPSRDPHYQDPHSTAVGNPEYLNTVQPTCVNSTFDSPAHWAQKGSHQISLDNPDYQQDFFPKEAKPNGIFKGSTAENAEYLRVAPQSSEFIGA

SMILES	inhibition [1]	inhibition [2]	inhibition [3]	inhibition [4]	inhibition [5]	inhibition [6]	inhibition [7]	inhibition [8]	inhibition [9]	inhibition [10]	inhibition [11]	inhibition [12]	inhibition [13]	inhibition [14]	inhibition [15]	inhibition [16]	inhibition [17]	inhibition [18]	inhibition [19]	inhibition [20]
CCn1c(-c2nonc2N)nc2c(C#CCN)ncc(OCCCN)c21	5.94%	3.07%	5.28%	5.32%	1.78%	-2.35%	-1%	-3.41%	3.82%	-6%	-5.25%	-7.45%	1.18%	-2.64%	-2.62%	-3.17%	3.87%	-7.51%	2.14%	5.14%
NS(=O)(=O)c1ccc(-c2ccc3c(NC(=O)C4CC4)n[nH]c3c2)cc1	-0.38%	-1.39%	1.78%	3%	1.18%	2.34%	2.31%	4.83%	1.43%	7.57%	8.86%	4.28%	4.38%	1.05%	3.22%	-0.2%	0.41%	8.86%	7.66%	-0.63%
Fc1ccc(-c2ncn(C3CCNCC3)c2-c2ccnc(Oc3ccccc3)n2)cc1	2.3%	-1.55%	0.47%	-5.61%	-5.64%	-1.44%	-1.53%	4.92%	5.9%	5.55%	5.52%	-0.53%	-0.5%	-4.2%	1.66%	9.4%	10.7%	10.8%	15.3%	1.63%
Cc1cc(-c2ccco2)cc(C)c1/C=C/c1cncc(-c2nn[nH]n2)c1	1.13%	-2.33%	0.17%	1.36%	1.78%	-0.31%	0.86%	1.64%	3.95%	-9.41%	3.46%	0.39%	4.16%	0.18%	2.02%	3.01%	3.5%	2.03%	15.7%	4.17%
Nc1nonc1-c1nc2cnccc2n1C1CCCCC1	-2.94%	-0.65%	-0.53%	-4.45%	-4.85%	-7.25%	-1.98%	-4.61%	-3.51%	-7.08%	-8.8%	-1.43%	-4.08%	-3.41%	-1.63%	-3.46%	-1.33%	-5.14%	-5.19%	-1.75%
CCn1c(-c2nonc2N)nc2c(C#CC(C)(C)O)ncc(OC[C@@H]3CCCN3)c21	-0.11%	4.31%	-0.19%	1.83%	0.02%	0.32%	-1.12%	-0.1%	2.58%	-7.23%	-3.01%	-0.27%	0.62%	-1.76%	1.1%	0.95%	3.51%	1.3%	7.9%	-1.38%
COc1cc2c(cc1Nc1nc(Nc3ccsc3C(N)=O)c3cc[nH]c3n1)N(C(=O)CN(C)C)CCC2	55%	29.8%	77.5%	1.21%	-1.44%	1.88%	-0.28%	0.13%	4.13%	-6.85%	5.1%	0.25%	1.02%	-2.11%	1.55%	-0.5%	1.76%	8.03%	35.3%	79.7%

— ChEMBL document CHEMBL1961873, “Compounds: GSK PKIS; Assays: Nanosyn kinase panel” (2012)
